AF4-AF9 inh = MLL-AF4/AF9 protein interaction inhibition. P42568. AlphaScreen, biotin-AF4 peptide binding to FLAG-AF9. inhibition, % at 10 µM. 0.47% of 350,000 active;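 active = every replicate reaching a set inhibition limit, whatever the replicate mean, cut at about 25% in these data; inconclusive = mean inhibition reaches that limit but some replicates miss it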;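 note: 0% = plate neutral control median and 100% = total signal loss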
PDI turbidity = blocks human protein disulfide isomerase activity. 0.052% of 350,000 active. P07237. PDI insulin aggregation turbidity, A650, 90 min. AID 588391. inhibition, % at 10 µM;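 active = mean inhibition across replicates of 30% or more, whatever share of single replicates reach that level; inconclusive = mean inhibition below 30% while every single replicate reaches 30%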
DENV2 CPE rescue = inhibitors of DENV2 cytopathic effect; DENV2-infected cells, cytopathic effect rescue, plate reader; 1.7% of 350,000 active; CPE inhibition, % at 9.99 µM; in the data active = CPE inhibition above about 20%, passing the limit was not always enough; inconclusive = no clear call, values can overlap the other calls; tested in BHK-21 cells;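 note: 0% = median of neutral control wells and 100% = median of positive control wells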
ERp5 inh = inhibitors of human ERp5. 0.05% of 350,000 active. AID 651711. Q15084. inhibition, % at 9.99 µM. ERp5 insulin aggregation, absorbance 650 nm, 90 min;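 active = mean replicate inhibition above about 25%, with every replicate also reaching it, limit read from the data, passing the limit was not always enough; inconclusive = only one of those two criteria met; inactive = neither criterion met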
ERAP1 HTS inh = ERAP1 (human) enzyme inhibition; recombinant ERAP1, Leu-AMC fluorescence, 60 min; inhibition, % at 10.7 µM; 0.15% of 340,000 active; Q9NZ08;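 active = mean replicate inhibition of at least 30%, or all replicates individually reaching that 30% level; inactive = mean below 30% and not every replicate reaching it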;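 note: 0% = neutral control wells and 100% = L-leucinethiol positive control wells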
Target sequence (Q9NZ08 whole entry, looked up): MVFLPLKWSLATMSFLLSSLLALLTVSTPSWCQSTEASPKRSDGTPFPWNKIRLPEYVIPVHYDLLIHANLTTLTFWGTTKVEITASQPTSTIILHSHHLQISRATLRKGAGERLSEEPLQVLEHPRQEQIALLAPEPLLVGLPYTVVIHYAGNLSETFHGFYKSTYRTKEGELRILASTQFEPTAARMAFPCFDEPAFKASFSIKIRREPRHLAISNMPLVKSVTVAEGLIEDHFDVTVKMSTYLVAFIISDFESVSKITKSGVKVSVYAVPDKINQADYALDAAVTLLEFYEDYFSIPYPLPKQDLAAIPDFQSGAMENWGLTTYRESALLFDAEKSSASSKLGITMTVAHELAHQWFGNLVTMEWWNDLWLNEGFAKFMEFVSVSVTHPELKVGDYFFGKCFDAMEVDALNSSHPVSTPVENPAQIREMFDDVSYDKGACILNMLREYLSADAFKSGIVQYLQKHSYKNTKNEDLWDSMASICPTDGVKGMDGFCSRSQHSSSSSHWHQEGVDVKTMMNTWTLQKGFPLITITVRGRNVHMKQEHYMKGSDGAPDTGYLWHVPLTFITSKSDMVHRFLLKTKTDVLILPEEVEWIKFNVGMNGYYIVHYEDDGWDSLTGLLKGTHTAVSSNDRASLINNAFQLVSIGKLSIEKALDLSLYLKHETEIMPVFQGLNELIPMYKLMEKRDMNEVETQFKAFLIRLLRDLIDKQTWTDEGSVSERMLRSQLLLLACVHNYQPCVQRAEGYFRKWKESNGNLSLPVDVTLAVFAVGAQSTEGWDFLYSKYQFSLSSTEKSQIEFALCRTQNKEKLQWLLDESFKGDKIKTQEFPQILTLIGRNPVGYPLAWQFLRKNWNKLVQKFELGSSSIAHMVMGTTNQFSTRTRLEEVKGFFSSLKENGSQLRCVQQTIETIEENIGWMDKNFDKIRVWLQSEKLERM
Active calls of the source: *; ? = inconclusive; / = no result given; ! = a repeat was not active. Only some compounds are listed: those with a hit (about 1.8% of all), similar ones and a draw of the others.

SMILES | AF4-AF9 inh | PDI turbidity | DENV2 CPE rescue | ERp5 inh | ERAP1 HTS inh
COc1ccccc1Cn1c(=S)[nH]c2cc(C(=O)N3CC(C)CC(C)C3)ccc2c1=O (stereo unspecified) | -3 | 8 | 22* | 5 | 6
COc1cccc(S(=O)(=O)N[C@@H]2C=C[C@H](CC(=O)NCc3ccc(F)cc3)O[C@@H]2CO)c1 | -1 | / | 33* | 0 | -5
O=C(C1CCCC1)N1C[C@@H]2[C@H](c3ccccc31)[C@H](CO)N2C(=O)Nc1cccc(F)c1 | -1 | / | 5 | -2 | 0
CCCC(=O)Nc1ccc2c(c1)C(=O)N(C)C[C@H](OC)[C@@H](C)CN(Cc1nccs1)[C@@H](C)CO2 | -2 | / | 8 | -3 | /
COc1cccc(NC(=O)CN(C)C(=O)CSc2nc3ccccc3s2)c1 | 9 | 1 | / | 3 | 0
CS(=O)(=O)N1[C@@H]2c3ccc(-c4ccc(F)cc4)c(=O)n3C[C@H]1[C@H](CO)[C@H]2C(=O)NCC1CC1 | -15 | / | 121* | -1 | -1
COc1ccc(Cl)cc1N(C(=O)c1ccco1)C(C(=O)NC1CCCC1)c1ccco1 (stereo unspecified) | -3 | 7 | 75* | 0 | 1
CC(C)CC#Cc1ccc2c(c1)O[C@@H](CN(C)C(=O)c1ccccn1)[C@@H](C)CN([C@@H](C)CO)S2(=O)=O | 4 | / | -6 | 45* | 0
CCCCN(C(=O)c1ccc2c(c1)NC(=O)CS2)c1ccccc1 | -2 | 8 | 94* | -4 | -4
CC(C)(OC(=O)c1ccc(C#N)cc1)c1cc2ccccc2c(=O)o1 | / | -3 | 37* | 1 | 1
C[C@H]1CN([C@@H](C)CO)C(=O)CCCn2cc(nn2)CO[C@@H]1CN(C)C(=O)c1ccc(N2CCN(C)CC2)cc1 | -2 | / | 64*! | -5 | -4
CN1CCN(Cc2c(O)ccc3cc(Br)ccc23)CC1 | 5 | / | 5 | -2 | -1
CO[C@@H]1CN(C)C(=O)c2cc(NC(=O)C3CCC3)ccc2OC[C@@H](C)N(S(=O)(=O)c2ccc(Cl)cc2)C[C@H]1C | 2 | / | -8 | 2 | 1
CC(C)C#Cc1ccc2c(c1)O[C@H](CN(C)S(=O)(=O)c1cn(C)cn1)[C@H](C)CN([C@H](C)CO)S2(=O)=O | -1 | / | -7 | 2 | 1
C[C@H]1CN([C@@H](C)CO)C(=O)Cc2cc(NS(=O)(=O)c3ccc(Cl)cc3)ccc2O[C@@H]1CN(C)Cc1ccc2c(c1)OCO2 | 2 | / | 23* | 0 | 1
Cc1noc(C)c1NC(=O)N(C)C[C@@H]1OCCCC[C@@H](C)Oc2ccc(NC(=O)C3CCCCC3)cc2C(=O)N([C@@H](C)CO)C[C@@H]1C | -5 | / | 25* | 10 | 2
CCCNC(=O)N1C[C@@H](C)[C@@H](OC)CN(C)C(=O)c2ccc(NC(C)=O)cc2OC[C@H]1C | -3 | / | 0 | 0 | 3
OC[C@H]1[C@H]2c3ccccc3NC[C@H]2N1Cc1ccccc1Cl | 4 | / | 16 | -1 | 2
C[C@@H]1CN([C@H](C)CO)C(=O)Cc2cc(NS(=O)(=O)c3ccccc3)ccc2O[C@H]1CN(C)Cc1ccc2c(c1)OCO2 | 4 | / | 10 | -6 | 0
O=C(N[C@H]1CC[C@@H](CCNS(=O)(=O)c2ccc(F)cc2)O[C@H]1CO)C1CCOCC1 | 1 | / | 38* | -4 | -5
COc1cccc(S(=O)(=O)Nc2ccc3c(c2)C(=O)N(C)[C@@H]2CC[C@@H](CC(=O)O)O[C@@H]2CO3)c1 | / | / | 9 | / | /
Cc1ccc(S(=O)(=O)N2CCCCC2)cc1NC(=O)c1cc(=O)[nH]c2ccccc12 | 1 | 0 | 77* | -17 | 6
CCS(=O)(=O)N[C@@H]1C=C[C@@H](CC(=O)NCc2ccc(F)cc2)O[C@H]1CO | -1 | / | -9 | 3 | 3
C[C@H](O)C#Cc1cnc2c(c1)C(=O)N([C@H](C)CO)C[C@H](C)[C@@H](CN(C)CC1CCCCC1)O2 | -1 | / | 11 | / | 0
C[C@H](CO)N1C[C@H](C)[C@H](CN(C)S(=O)(=O)c2ccc(F)cc2)Oc2ccc(NC(=O)CCCCCC(=O)Nc3ccccc3N)cc2C1=O | -1 | / | -1 | -3 | 2
SMILES | AF4-AF9 inh | PDI turbidity | DENV2 CPE rescue | ERp5 inh | ERAP1 HTS inh
CCC(=O)N(C)C[C@@H]1Oc2ncc(Br)cc2C(=O)N([C@H](C)CO)C[C@H]1C | -2 | 2 | 29*! | 2 | -2
C[C@@H](C(=O)NCCc1ccccc1)N1C(=O)N2CCc3c([nH]c4ccccc34)[C@@]2(C)C1=O | 10 | / | 37* | -4 | -1
COC(=O)[C@]12CCCCC=C1N(Cc1cccc3ccccc13)C(=O)[C@H](CC(=O)NCC13CC4CC(CC(C4)C1)C3)C2 | 0 | / | 47* | 1 | -2
COc1ccccc1NC(=O)C(C)OC(=O)C1CC(=O)N(Cc2ccco2)C1 (stereo unspecified) | 0 | -2 | 9 | -1 | -11
O=C(C[C@H]1C[C@H]2c3cc(NS(=O)(=O)c4ccccc4)ccc3O[C@H]2[C@@H](CO)O1)N1CCOCC1 | 2 | / | 0 | 0 | 5
CNC[C@@H]1Oc2ccc(NC(=O)NC(C)C)cc2C(=O)N([C@@H](C)CO)C[C@H]1C | -1 | / | -2 | 1 | 2
Cc1cccc(S(=O)(=O)N[C@@H]2CC[C@@H](CCNC(=O)Nc3cc(F)ccc3F)O[C@@H]2CO)c1 | 5 | / | 39* | -2 | -3
CNC(=O)CSc1nnc(NC(=O)C2CC(=O)N(c3ccccc3OC)C2)s1 (stereo unspecified) | -2 | 1 | 33* | 4 | 0
CO[C@H]1CN(C)C(=O)c2ccc(NC(=O)C3CC3)cc2OC[C@@H](C)N(CC2CCCC2)C[C@@H]1C | -4 | / | 3 | -1 | 2
C[N+](C)(C)CC/C=C1/c2ccccc2CSc2ccccc21 | / | -4 | / | / | /
CN1C(=O)c2cc(NC(=O)c3cnccn3)ccc2OC[C@@H]2O[C@@H](CC(=O)NCC3CC3)CC[C@H]21 | -1 | / | -4 | -1 | -1
COc1cc(Nc2ccn3nc(-c4ccccc4Cl)cc3n2)cc(OC)c1OC | -1 | 10 | 30* | 1 | 5
C[C@H]1CN([C@@H](C)CO)S(=O)(=O)c2ccc(Br)cc2O[C@H]1CN(C)Cc1ccc(F)cc1 | 2 | -1 | 41*! | 3 | 0
CCOc1ccc(NCc2cccn2-c2nnc(N3CCC(C(=O)NCCCN4CC(C)CC(C)C4)CC3)s2)cc1 (stereo unspecified) | 40* | 5 | -2 | -8 | 1
C[C@@H]1CN([C@@H](C)CO)S(=O)(=O)c2ccc(-c3cccnc3)cc2O[C@H]1CN(C)Cc1cncnc1 | 2 | / | -2 | -8 | 4
CC(=O)NCCC(=O)Nc1cc(S(=O)(=O)N2CCCCC2)ccc1N1CCN(C)CC1 | 6 | 0 | 31* | -2 | 1
C[C@H]1CN([C@@H](C)CO)C(=O)Cc2cc(N(C)C)ccc2O[C@@H]1CN(C)C(=O)Nc1ccc(C(F)(F)F)cc1 | -1 | / | 5 | 0 | -2
CN(C)CC(=O)N1[C@H](CO)[C@@H](c2ccccc2)C12CN(C(=O)C1CCCC1)C2 | -2 | / | 51* | 0 | 1
O=C(CCN1CCCCC1)NCC[C@H]1CC[C@H](NC(=O)C2CCC2)[C@@H](CO)O1 | 0 | / | 23* | -2 | -4
